# Test results taken from ChEMBL document CHEMBL4513216, “Probing the Open Global Health Chemical Diversity Library for Multistage-Active Starting Points for Next-Generation Antimalarials” (ACS Infect Dis, 2020).
# Hit rate of the full screen: of about 69,000 compounds, about 8,600 (12%) showed an effect of 50% or more. The entries come from a sample that favours strong results as a whole.
# Test system: Plasmodium berghei
# Assay: Screen against P. berghei liver stage (PbLuc), transformed with Luciferase, at 10uM
# Assay type: functional, HepG2
# Details: tested at 10 uM
row,SMILES,INHIBITION [%]
1,COCCN1CCC(C(=O)c2cc(F)ccc2F)CC1,5.03
2,CCOc1ccccc1C(=O)Nn1c(C)cc(C)cc1=O,44.1
3,CC(C)(C)NCc1nn(Cc2ccccc2)nc1-c1ccccc1,45.8
4,COc1ccc(C2(C(=O)N3C[C@@H](C(=O)O)[C@H](C(C)C)C3)CC2)cc1,-17.3
5,COc1cc2c(cc1CN1CCc3sccc3C1C)OCO2 (stereo unspecified),26.7
6,CC1CCN(C(=O)c2ccn(COc3ccccc3)n2)CC1,-15.5
7,Cc1cnc(N2CCCC(c3ccccc3)C2)nc1-c1ncnn1C (stereo unspecified),39.3
8,Nc1ncnc2c1ncn2[C@H]1CCN(Cc2ccsc2)CC[C@@H]1O,17.4
9,Cc1nn(C)c(Cl)c1C1CCCN1CC(=O)N1CCOCC1 (stereo unspecified),33.6
10,CC(=O)Nc1ccc(SCC(O)COCc2ccco2)cc1 (stereo unspecified),26.9
11,C[C@@H]1CN(c2nc(N)nc3c2CCC3)C[C@]1(C)O,8.53
12,Cc1sc2c(C3CCCN(C(C)C)C3)nc(C)n2c1C (stereo unspecified),-12.9
13,COC(=O)CCC(=O)N1CCc2[nH]nc(-c3ccc(F)c(F)c3)c2C1,15.9
14,Cn1ncc2c(N[C@@H]3CS(=O)(=O)C[C@H]3O)nc(C(C)(C)C)nc21,54.4
15,COc1ccc(C)cc1C(=O)NC1(C#N)CCOCC1,42.1
16,CN(C)C(=O)c1cccc(C[S+]([O-])CC(=O)NC2CCCC2)c1 (stereo unspecified),54.4
17,Cc1nc(C2CCCN2Cc2cc(Cl)c3c(c2)OCCO3)no1 (stereo unspecified),45.4
18,O=C(CSc1nnc(N2CCCC2)s1)NC(=O)Nc1ccccc1,-22.405
19,Cc1ncc(CC(=O)N2CCCCC2CCN2CCCC2)c(=O)[nH]1 (stereo unspecified),61.8
20,CSCC[C@@H](CO)NC(=O)c1sc(-c2ccccc2Cl)nc1C,9.84
21,CCOc1ccccc1CNC(=O)N1CCC(n2cncn2)CC1,63.5
22,O=C(NCC1(O)CCOCC1)c1ccc(F)cc1,54.8
23,c1ccc(-c2ccc3nc(C4CCN(CC5CC5)CC4)nn3c2)cc1,6.8
24,CN1N=C(C(=O)N(Cc2ccco2)C2CCCC2)CCC1=O,46.1

row,SMILES,INHIBITION [%]
1,Cc1ccc(N2CCO[C@H]3CN(Cc4cc(C)on4)CC[C@H]3C2=O)cn1,48.6
2,CN(CC(=O)Nc1cccnc1)CC1CCCN1c1cccnn1 (stereo unspecified),53.4
3,Cc1ccc(C)c(S(=O)(=O)NCCC(=O)NCc2ccoc2)c1,-0.514
4,O=C1CC(NCc2cnc(C3CCCCC3)nc2)CN1c1ccccc1 (stereo unspecified),56.5
5,CCS(=O)(=O)N1CCc2ccc(NC(=O)NCc3ccccc3)cc21,-23.5
6,Cn1ccnc1SCCNC1CCN(c2nc3ccccc3s2)CC1,34.1
7,CC(C)N1CCCn2nc(C(=O)NCCc3c[nH]cn3)cc2C1,18.2
8,COCC1CN(C(C)=O)CCN(c2cc(C)ncn2)C1 (stereo unspecified),24.4
9,N#CCSCCCN1CCC(C(=O)N2CCCCCC2)CC1,51.8
10,Cc1cccc(-n2nnnc2C(C)(C)Nc2ccccc2C)c1,39.1
11,OCc1ccc(N2CCN(c3ncccn3)CC2)c(F)c1,31.3
12,CC(C)CCN1C2(CCN(c3ncccn3)C2)c2ccccc2S1(=O)=O (stereo unspecified),13.5
13,CC(C)c1n[nH]c(C2CN(C(=O)c3cnccn3)CCO2)n1 (stereo unspecified),48.4
14,Cc1cc(Br)c(O)c(-c2nc(N3CCOCC3)sc2C)c1,33.7
15,Cc1nc(CN2CCCn3c(nc(Cn4ccnc4)cc3=O)C2)cs1,-16.6
16,COCCN1CCN(Cc2nccs2)[C@H]2CS(=O)(=O)C[C@H]21,55.7
17,CC(=O)NCC(=O)N1C[C@@H]2CC[C@H](Oc3ccccc3Cl)[C@@H]2C1,30.8
18,NC(=O)CN1CCC(OCc2ccc(Cl)c(Cl)c2)CC1,33.1
19,CN(C(=O)c1cccn1C)C1CCC(NC(=O)OC(C)(C)C)CC1 (stereo unspecified),22.3
20,Cc1ccc(-c2ncc(CNc3cnccc3CO)s2)cc1,80
21,CC(c1nc(C2CC2)no1)N1CCc2c(ncn2C2CC2)C1 (stereo unspecified),17
22,COCCC(=O)N1CCn2c(COCC3CC3)cnc2C1C (stereo unspecified),51.2
23,CCCn1nccc1-c1nccnc1CC1CCN(C(C)=O)CC1,19.3
24,COC(CNC(=O)NCc1c(C)cc(C)[nH]c1=O)c1ccccc1 (stereo unspecified),36.1

row,SMILES,INHIBITION [%]
1,CCn1ncc2c1C(COCC1CC1)N(C(=O)c1ccncn1)CC2 (stereo unspecified),9.34
2,CSCc1cccc(S(=O)(=O)NCCCN2CCOCC2)c1,18.5
3,N#Cc1ccccc1CN1C[C@H]2CC[C@@H](C1)N(Cc1cscn1)C2=O,6.8
4,CCN1CCCC1CNC(=O)Cc1c(C)n[nH]c1-c1ccc(F)cc1 (stereo unspecified),38.8
5,CC(=O)N1CC(C)CN(C(=O)c2cnccn2)c2ccccc21 (stereo unspecified),60.7
6,CNC(=O)[C@H]1C[C@H]2CN(Cc3cccc(C)c3)C[C@@H]1O2,57.3
7,O=C(Cn1ccc2ccccc21)NC[C@@H]1CCCN2CCCC[C@H]12,23.5
8,N#Cc1ccc(C(=O)O)nc1C=Cc1cccc(Br)c1,39.4
9,Cc1ccc(C)c(-n2nnnc2SCN2CCCCC2=O)c1,13.7
10,Cc1ccc([C@]2(O)CC[C@H]3CN(Cc4ccccc4F)C[C@H]32)nc1,-18.2
11,O=C(c1cccc(OCc2cscn2)c1)N1CCOCC1,45.75
12,Cc1cc(Oc2ccccc2C)nc(C2CCCN2)n1 (stereo unspecified),4.41
13,O=C(NC1CC2(CCN(CCO)CC2)Oc2ccccc21)c1csnn1 (stereo unspecified),34.9
14,COc1ccccc1CNC(=O)C(C)n1cc2c(n1)c(C)nn2C (stereo unspecified),21.7
15,O=C(c1ccco1)N1CCC12CCN(c1ncc(F)cn1)CC2,58
16,CCc1nccn1-c1cncc(C2CCCN2)n1 (stereo unspecified),51.7
17,Cc1nn(-c2ccc(F)cc2)c2[nH]nc(N)c12,46.4
18,CCc1ccsc1C(=O)N1CCCN(Cc2cnn(CC)c2)CC1,58.5
19,O=C(NCc1ccco1)[C@@H]1CC[C@@H]2[C@@H](CCN2Cc2ccc(F)cc2)O1,5.87
20,CSCCN1CCC(NC(=O)OC(C)(C)C)CC1,-19.7
21,COc1ccc(CN(C)C(=O)CCC(=O)c2cccs2)c(OC)c1OC,50.1
22,N#Cc1cccc(CN2C[C@H](NC(=O)C3CC3)[C@H]3OCCC[C@H]32)c1,35.8
23,COc1cc(CCC(=O)NC2CCN(C)CC2)ccc1OCC(F)(F)F,-14.7
24,Cc1ncnc2c1CCN(C(=O)c1ccnnc1)CC2,60.1

row,SMILES,INHIBITION [%]
1,CC(C)C(C(=O)N1CCCN(Cc2cscn2)CC1)n1cncn1 (stereo unspecified),-22.9
2,c1ncn(CC2CCCN(Cc3nnc(C4CC4)o3)C2)n1 (stereo unspecified),-0.74
3,CN(C)[C@@H]1CN(Cc2ccccc2O)C[C@H]1c1cn(C)c2ccccc12,49.5
4,CCNC(=O)[C@@H]1C[C@@H](NC(=O)c2ccc(C)cc2O)CN1CCCSC,15.9
5,CCCN1CCCn2c(nc(CNC(=O)N3CCCC3)cc2=O)C1,49.1
6,Cc1ccc(-c2cn[nH]c2C2CCCN(c3ncccn3)C2)cc1 (stereo unspecified),27.6
7,CCc1ccc(C(C)NC(=O)N2CCC(n3cncn3)CC2)cc1 (stereo unspecified),-73.1
8,Cn1c(CN2CCOCC2)nnc1C1CCCN(C(=O)CCC2CC2)C1 (stereo unspecified),8.51
9,CCN(CC)c1ncccc1CNCc1ccc(-c2ccn[nH]2)s1,27.6
10,CN1CC[C@]2(CN(Cc3nccs3)C[C@H]2c2ccccc2)C1=O,-2.41
11,COC[C@@]12CC[C@@H](N3CCOCC3)C[C@H]1CCN(c1ncccc1Cl)C2,13.5
12,Cc1[nH]c2c(F)cccc2c1CC(=O)NCCCc1csc(N)n1,1.24
13,CCCc1noc(CN2CCOCC2C)n1 (stereo unspecified),65.6
14,CC(=O)N1CCCC(c2ccc(C(N)=O)cn2)C1 (stereo unspecified),40
15,CS(=O)(=O)c1cccc(OCC(=O)N2CCCC2c2ccccc2Cl)c1 (stereo unspecified),85.2
16,NC(=O)CN1CCCN(C(=O)Cc2ccc(F)c(Br)c2)CC1,14.4
17,CC(=O)N1CCC(c2cnc(NC3CCOCC3)cn2)CC1,-20.6
18,Cn1ccc(CN2CCC(Cc3ccccc3)CC2)cc1=O,-0.219
19,Cc1[nH]n(C)c2nc(=O)cc(C(F)(F)C(F)(F)F)c1-2,76.3
20,Cc1cccc(OCCC(=O)NC(C)c2nnc3n2CCC3)c1 (stereo unspecified),26.4
21,CC(=O)N1CCCN(C(=O)NCc2ccccn2)CC1,53.3
22,CC(C)Nc1nc2c(cc1C(=O)N(C)C)CCNCC2,-3.83
23,CCc1ccc(CN(Cc2ccco2)C(C)C(C)C)nc1 (stereo unspecified),60.7
24,O[C@H]1CCN(CCCOc2ccccc2F)C[C@@]12CCCO2,33.85

row,SMILES,INHIBITION [%]
1,Cc1nnc2n1CCN(Cc1csc(-c3ncccn3)n1)C2,26.4
2,Cc1ccsc1C(O)CNS(=O)(=O)Cc1ccc(F)cc1 (stereo unspecified),9.96
3,CC(C)N(C)Cc1cnc2n1CCN(Cc1cccc(F)c1)C2,-22.1
4,CCC1CN(CCNS(C)(=O)=O)c2ccccc2O1 (stereo unspecified),-4.46
5,O=C(NCC(Cc1cccc(F)c1)N1CCCC1=O)c1ccc[nH]c1=O (stereo unspecified),3.88
6,CC(C)n1cnnc1CN(C)C(=O)c1ccccc1N1CCOCC1,7.92
7,O=S(=O)(c1ccccc1Br)N1CCC2(CC1)OCCS2,0.325
8,Cn1ccc(C(=O)NC2CCC23CCN(Cc2cccnc2)CC3)c1 (stereo unspecified),23.5
9,NC(=O)C(CNC(=O)CCc1ccccc1)Cc1ccc(F)cc1 (stereo unspecified),33.4
10,CC1(C(=O)NCc2cc(F)cc(F)c2)CCOCC1,37.5
11,Cc1nc(NC(=O)c2cccnc2N2CCOCC2)sc1C,62.9
12,COc1cc(C(=O)N2C[C@@H]3CC[C@H]2CN(Cc2cscn2)C3)ccn1,-16.3
13,Cc1cccnc1CNCC1(O)CCCN(CC2CCCCC2)C1=O (stereo unspecified),15.1
14,Clc1ccc(C2(CNC3=NCCN3)CCCC2)cc1,68.2
15,CNc1cc(C2CN(Cc3csc(C)n3)CCO2)nc(C)n1 (stereo unspecified),41.2
16,O=C(c1cnccn1)N1CCN(CC2CC2)c2ncccc2C1,-21.1
17,NS(=O)(=O)c1ccc(NCc2ccccc2F)cc1C(F)(F)F,82.3
18,COc1ccc(-n2cc3[nH][nH]c(=O)n3c2=O)cc1,-3
19,CC(=O)N1CC2(CCN(c3nccc4ccccc34)CC2)CC1C(=O)O (stereo unspecified),29.2
20,Cc1n[nH]c(C)c1NC(=O)NCc1cc[nH]n1,36
